From article PMC12136788
Substitutions are numbered along the chain they refer to. Whole data set: some 24,000 sequences, median “enrichment r” near 0.99, cut for the highest 2% near 3.7. The full list was thinned out, with the highest values kept by preference.

T1: UNK ZnF1-3 (human, UniProt Q9C0B0 31-174)
T1 sequence: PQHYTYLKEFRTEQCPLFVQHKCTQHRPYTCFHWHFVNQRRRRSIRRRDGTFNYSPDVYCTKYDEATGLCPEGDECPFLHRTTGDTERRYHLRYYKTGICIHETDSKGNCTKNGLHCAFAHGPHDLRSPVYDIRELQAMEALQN

B1: chr3:100058692:100058693:+_ENSG00000114021_ENST00000480073|hu_mus|motif|central (ssRNA)
RNA: GGGAGUUCUACAGUCCGACGAUCAUAGUCAGGAAAGUAGGUUGUUCCAUAUGGAGAAUUGAAGCACUCAGGCAGAGAAACGGUGUUGGCACCUUGCUUUGCUGCCUCCCGCACUAGGCUACAAGCCCGGGUAAGGUUAUCUGACAACAGAGGAUUGAGCAUCA
B2: chr10:1038552:1038553:+_ENSG00000107937_ENST00000545048|hu_hu|FALSE|FALSE (ssRNA)
RNA: GGGAGUUCUACAGUCCGACGAUCCAUAGAACGGAUGAAUAUCAUCCAAUUUGGGGAAAUCUGUUAGAAUUUGUGAAAGUCUAUCAUGGUAAUUCUGUUGAGUAAAUUUGACUUUUCUCAUGUAAAAAUGUCUAAUGCGAUGUACAACAGAGGAUUGAGCAUCA
B3: chr9:91931296:91931297:+_ENSG00000123975_ENST00000314355|hu_hu|hu_hu_hu_mus_True|48_108 (ssRNA)
RNA: GGGAGUUCUACAGUCCGACGAUCAGAUUGACGAUCCCCAGCUGCACUUCAUUUUUGUUGUUCUUUUGGAAGAGGUCGUCUAAAGAGAAGAAUAUGUGGUUCUGGCUCAUGAAUCAUGUAAUGAACCCAUCCUAGACUCUGUUGCAACAGAGGAUUGAGCAUCA
B4: chr2:62103349:62103350:-_ENSG00000115484_ENST00000544079|hu_mus|motif|central (ssRNA)
RNA: GGGAGUUCUACAGUCCGACGAUCAAUAUAGGCUCUCUCCUCUCGAAGCACUCGAUCCAUCUGGGCAUAGUCAGAUACGGCGGUUUGAUUAUCCAUAUCUGUUUUAGGAGCAGAUAAGCAAAACUGAAUAAGCCCAAUCUUAGCCAACAGAGGAUUGAGCAUCA
B5: chr2:170668292:170668293:+_ENSG00000138385_ENST00000260956|hu_mus|motif|central (ssRNA)
RNA: GGGAGUUCUACAGUCCGACGAUCACCUAAUUCGCUUUUCUUUUUAAAAGCUUCUGAAGACAAAAAGCAGCUUAAAAUCGGACGGAGGAAUAAAAACACUGCUUACUAAAUAAACUACUUGUCUCUAGCACCAUUUUCUCUUUUCAACAGAGGAUUGAGCAUCA
B6: 203424622_203424742_3669_3pUTR_ENSG00000204217_ENST00000374580|human|control|control (ssRNA)
RNA: GGGAGUUCUACAGUCCGACGAUCUUUUAUUUUUAAACAUCUUCUGCAUGUUUAAAUGAUGCAAAAAAUAAUUUCACUCCAUAGGCUUGAAAACAUUUCACAGACAGUUCAUUCCUAUAUCUUUAGACACCAUGGUUGUAGCAGCAACAGAGGAUUGAGCAUCA
B7: chr20:57486015:57486016:+_ENSG00000087460_ENST00000306090|hu_mus|FALSE|FALSE (ssRNA)
RNA: GGGAGUUCUACAGUCCGACGAUCCCUUUUUUUUCUUUUUCUUCUGUAGGCCGCCUUAAGCUUACUAAAUUUGGAACAUCUAAGCAAGCUGAAGGGAAGAGGGGUUUUUCAGAAUCACUGGGGGAAAAAGGAAAGGUUGCGGUGCAACAGAGGAUUGAGCAUCA
B8: chr1:35650007:35650008:-_ENSG00000116560_ENST00000357214|hu_hu|motif|central (ssRNA)
RNA: GGGAGUUCUACAGUCCGACGAUCAUCCAUAAAAAGAUAGCUUUCUUACUAAAAUGCAAGAAUUUAAAAGAUUGGUAUCGGAACAAAAAAACAAAACAAACUGGAAUGAAAGCCUAAAUAUCACAUCUAAAAUCGGGGUUUUUUCAACAGAGGAUUGAGCAUCA
B9: chr19:41288892:41288893:-_ENSMUSG00000025016_ENSMUST00000025989|mus_mus|motif|central (ssRNA)
RNA: GGGAGUUCUACAGUCCGACGAUCUGGAUGGAACUGAGAAAGCUGGUUAAUUUUAAGAUAAAUAAAUGAGGUUGAUCCAAACGGAGAUUAAGAUGACAGCAGAUAUAUUCCAUGCAGAAUUGAAUAGCUUUUAAUUUUGUUUUUCAACAGAGGAUUGAGCAUCA
B10: chr7:93623566:93623567:-_ENSG00000105829_ENST00000222547|hu_hu|FALSE|FALSE (ssRNA)
RNA: GGGAGUUCUACAGUCCGACGAUCGAACAAAUUCCAAAUUCACAAUUACAUGCAUCACCUCAGUUUAAUAAUCCAAUAAAUGAUAAAAAAGACAAAUAAAGAAAACAGCAUCAUAUAGCACAGCAGCUUUGUUUGGCUCCCUCUCAACAGAGGAUUGAGCAUCA
B11: chr6:136599331:136599332:-_ENSG00000029363_ENST00000527536|hu_mus|motif|central (ssRNA)
RNA: GGGAGUUCUACAGUCCGACGAUCGGGGGCAUCUGAGCAUGAUGAACUCUGACUGGGUGGUGUAGCAAUAGGUGAAGGACGGUGAGGUGACCUUGGACUAUUAUCAUAAGCUGAAAGGCCAGGCCAAAUAUCACCAGAAGUAGCCAACAGAGGAUUGAGCAUCA
B12: chr15:40462788:40462789:+_ENSG00000156970_ENST00000287598|hu_mus|FALSE|FALSE (ssRNA)
RNA: GGGAGUUCUACAGUCCGACGAUCAAAGCGGGGGUCAUUAUAAUAGCGCGUCUCUCCUUGGAGUGCUUCUAUCGCUCUCUCCACUAACGCUGACAUGUUACUCUCUUUCCCCCCUUGAGGGUAGUUCUGUUCUGUCCAAUUAAUCAACAGAGGAUUGAGCAUCA
B13: chr2:128501614:128501615:-_ENSMUSG00000014355_ENSMUST00000014499|mus_mus|FALSE|FALSE (ssRNA)
RNA: GGGAGUUCUACAGUCCGACGAUCAGCCACAGGGGAUUCGCCUUUGGAGAGGCUUCUGAGAUGUGCUGUCAGGGAGCUGCUAGUAGUUGCAUUCUGCAGGGUCCCUGCCUGCUCAGGGAACUUUAAAACAGCAUUCUCUUCCUCCAACAGAGGAUUGAGCAUCA
B14: 52131286_52135943_886_CDS_ENSMUSG00000022637_ENSMUST00000114471|mouse|control|control (ssRNA)
RNA: GGGAGUUCUACAGUCCGACGAUCCGUGAGAAAUGCCAUGUAUCCCGGGUGAGUCACAGCCAAGAAGUUCCAAUUCCGUAAAAUAGAGCCCCAGGGCUGAAAUAGCCUGGUAAAAAUAUCAAAUUCAAACACUGAGAUGUAAUCCAACAGAGGAUUGAGCAUCA
B15: chr1:130485734:130485735:-_ENSMUSG00000045382_ENSMUST00000052172|mus_hu|FALSE|FALSE (ssRNA)
RNA: GGGAGUUCUACAGUCCGACGAUCGAUGAAGGAGUCGAUGCUGAUCCCAAUGUAGUAAGGCAGCCAACAGGCGAAGAAAGCCAGGAUGAGGAUGACUGUGGUCUUGAGGGCCUUGCGCUUCUGGUGGCCCUUGGAGUGUGACAGCAACAGAGGAUUGAGCAUCA
B16: chr20:61576232:61576233:+_ENSG00000101193_ENST00000266069|hu_hu|FALSE|FALSE (ssRNA)
RNA: GGGAGUUCUACAGUCCGACGAUCGGAUCCACCACGCAAGCGCAGGCGCUACUUGGGCUCCUCAAUCACACCCUUGCUGAGGUCUGUCAUUUUGGGAUAUUUUACUUUCUUCUGGUCCAGCUCGUUCUGAGCCCAAAGUAGUAGCAACAGAGGAUUGAGCAUCA
B17: chr17:60770872:60770873:+_ENSG00000011028_ENST00000303375|hu_hu|hu_hu_hu_mus_True|58_78 (ssRNA)
RNA: GGGAGUUCUACAGUCCGACGAUCUCUUUAAAAAAAAAAAAAAAAAGACAAACAAUAAUAAUGGCACUCGAGAAUCAUCAACUACAGUAGAGGGUCCGCUUUGAGUUUUUGUUCACAUCGUCCUGCACUGGGACACGGGGACUGCAACAGAGGAUUGAGCAUCA
B18: chr17:60770872:60770873:+_ENSG00000011028_ENST00000303375|hu_hu|hu_hu_hu_mus_True|28_78 (ssRNA)
RNA: GGGAGUUCUACAGUCCGACGAUCUCUUUAAAAAAAAAAAAAAAAAGACAAACAAUAAUAAUGGCACUCGAGAAUCAAGAACUACAAUAGAGGGUCCGCUUUGAGUUGUCCAUGUUCUCGUCCUGCACUGGGACACGGGGACUGCAACAGAGGAUUGAGCAUCA
B19: chr17:60770872:60770873:+_ENSG00000011028_ENST00000303375|hu_hu|hu_hu_hu_mus_True|28_88 (ssRNA)
RNA: GGGAGUUCUACAGUCCGACGAUCUCUUUAAAAAAAAAAAAAAAAAGUUUAAAAACAAUAGCACAUUUCGAGAAUCAAGAACUACAAUAGAGGGUCCGCUUUGAGUUGUCCAUGUUCUCGUCCUGCACUGGGACACGGGGACUGCAACAGAGGAUUGAGCAUCA
B20: chr17:60770872:60770873:+_ENSG00000011028_ENST00000303375|hu_hu|hu_hu_hu_mus_True|1_78 (ssRNA)
RNA: B17 RNA with U77A, C78G, G86A, G137A, G138C, G139C, C141G, U142G, G143A
B21: chr17:60770872:60770873:+_ENSG00000011028_ENST00000303375|hu_hu|hu_hu_hu_mus_True|78_88 (ssRNA)
RNA: B17 RNA with A47U, C48U, A49U, C52A, U55C, U77A, C78G, G86A
B22: chr17:60770872:60770873:+_ENSG00000011028_ENST00000303375|hu_hu|hu_hu_hu_mus_True|78_78 (ssRNA)
RNA: B17 RNA with U77A, C78G, G86A
B23: chr17:60770872:60770873:+_ENSG00000011028_ENST00000303375|hu_hu|hu_hu_hu_mus_True|8_78 (ssRNA)
RNA: GGGAGUUCUACAGUCCGACGAUCUCUUUAAAAAAAAAAAAAAAAAGACAAACAAUAAUAAUGGCACUCGAGAAUCAAGAACUACAAUAGAGGGUCCGCUUUGAGUUUUUGUUCACAUCGUCCUGCAACGCUGUCGCGGGACUGCAACAGAGGAUUGAGCAUCA

The binders below were run against T1, UNK ZnF1-3 (assay: nsRBNS (natural sequence RNA bind-n-seq); RBNS binding buffer (assumed for nsRBNS): 25 mM Tris pH 7.5, 150 mM KCl, 3 mM MgCl2, 0.01% Triton X-100, 500 ug/ml BSA, 20 U/ml SUPERase-In, 4 C; UNK is unkempt and MSI1 is Musashi-1; names of the RNAs are library labels; protein concentration not given here; high values mean tight binding).

Binder | binding signal [enrichment R]
B1 | 1.65
B2 | 0.818
B3 | 0.894
B4 | 1.05
B5 | 1.16
B6 | 0.637
B7 | 1.66
B8 | 4.37
B9 | 5.2
B10 | 2.97
B11 | 1.72
B12 | 0.581
B13 | 1.19
B14 | 1.06
B15 | 1.35
B16 | 0.749
B17 | 3.98
B18 | 3.8
B19 | 3.43
B20 | 3.55
B21 | 5.04
B22 | 4.14
B23 | 2.96
